Data reported in article PMC4336329 (PLoS ONE, 2015).
The whole screen tested about 310,000 compounds, of which about 2,200 (0.71%) showed an effect of 50% or more. Effects have a minus sign here. For the sample, strong results were picked, then their nearest neighbours and some compounds at random.

Target: human ether-à-go-go-related gene (hERG) potassium channel (human, UniProt Q12809)
Assay: primary screen, population patch clamp on CHO cells stably expressing hERG; higher = less effect of the substance

Chain of human ether-à-go-go-related gene (hERG) potassium channel (Q12809 whole entry, looked up): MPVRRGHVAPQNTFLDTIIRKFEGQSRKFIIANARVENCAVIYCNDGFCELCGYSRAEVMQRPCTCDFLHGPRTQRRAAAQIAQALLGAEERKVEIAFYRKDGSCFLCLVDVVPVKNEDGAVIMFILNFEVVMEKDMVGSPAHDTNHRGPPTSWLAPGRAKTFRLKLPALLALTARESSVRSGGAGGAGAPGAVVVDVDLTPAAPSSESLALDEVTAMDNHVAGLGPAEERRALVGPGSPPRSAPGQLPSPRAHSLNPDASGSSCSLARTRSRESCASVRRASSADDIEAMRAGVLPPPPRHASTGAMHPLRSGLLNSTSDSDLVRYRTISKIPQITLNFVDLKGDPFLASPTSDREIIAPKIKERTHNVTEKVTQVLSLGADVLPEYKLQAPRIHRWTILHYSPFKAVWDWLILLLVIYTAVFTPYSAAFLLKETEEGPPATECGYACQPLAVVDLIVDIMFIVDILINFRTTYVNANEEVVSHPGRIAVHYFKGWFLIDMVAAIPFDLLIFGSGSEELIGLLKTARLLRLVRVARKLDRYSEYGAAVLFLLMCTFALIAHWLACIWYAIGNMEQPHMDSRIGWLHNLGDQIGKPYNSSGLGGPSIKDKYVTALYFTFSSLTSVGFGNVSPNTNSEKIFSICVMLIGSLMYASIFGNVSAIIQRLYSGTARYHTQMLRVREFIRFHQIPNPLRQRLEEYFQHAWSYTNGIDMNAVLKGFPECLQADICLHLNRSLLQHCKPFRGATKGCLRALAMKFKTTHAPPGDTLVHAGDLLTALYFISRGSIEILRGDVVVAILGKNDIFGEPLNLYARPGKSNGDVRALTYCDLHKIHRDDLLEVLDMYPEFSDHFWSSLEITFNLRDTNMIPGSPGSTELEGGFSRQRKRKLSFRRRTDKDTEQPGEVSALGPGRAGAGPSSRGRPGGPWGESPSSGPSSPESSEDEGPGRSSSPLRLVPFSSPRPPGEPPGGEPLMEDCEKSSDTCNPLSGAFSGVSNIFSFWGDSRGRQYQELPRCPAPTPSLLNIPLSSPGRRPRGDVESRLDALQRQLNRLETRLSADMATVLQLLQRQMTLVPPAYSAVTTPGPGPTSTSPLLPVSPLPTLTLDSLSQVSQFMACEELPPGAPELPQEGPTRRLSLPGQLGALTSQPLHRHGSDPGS

Row | SMILES | hERG current change (%, negative = inhibition) at 1uM [%]
1 | COc1ccc(N(CC(O)CN2CCOCC2)S(=O)(=O)c2ccc(C)cc2)cc1 (stereo not drawn) | -6.48
2 | CN(C(=O)c1ccc(Cl)nc1)C1(c2ccccc2Cl)CCCCC1=O (stereo not drawn) | 5.36
3 | Cc1ccc(-c2noc(CN3CCCCC3)n2)cc1 | 31.5
4 | Cc1c(C(=O)N2CCC(Cc3ccccc3)CC2)sc2ncnc(N3CCC(C)CC3)c12 | 9.72
5 | ON1C2CCCCC2N(O)C1c1c(F)c(F)c(F)c(F)c1F (stereo not drawn) | 17.7
6 | COc1cccc(C(=O)Nc2ccc(Cl)c(C(F)(F)F)c2)c1 | 8.09
7 | O=C(NNC(=S)Nc1ccccc1)c1ccc(O)cc1 | 15.2
8 | O=C(Nc1ccnn1C1CCN(C/C=C/c2ccccc2)CC1)c1cccc(F)c1 | -58.5
9 | Cl.O=C(COc1ccc(Br)cc1CNC1CCCC1)Nc1ccccc1 | -28.2
10 | COC(=O)Nc1nc2c(C)cccc2s1 | -4.56
11 | COc1ccc(F)cc1S(=O)(=O)NCC(c1ccc2c(c1)OCO2)N1CCN(C)CC1 (stereo not drawn) | -12.6
12 | CS(=O)(=O)N1N=C(c2ccco2)CC1c1ccccc1Cl (stereo not drawn) | 9.15
13 | CCN(CCn1cccn1)C(=O)c1cc(COc2ccc(F)c(F)c2)on1 | -27.1
14 | c1ccc(CCn2c(SCc3ccccc3)nnc2-c2ccncc2)cc1 | -12.4
15 | COc1ccc(C(=O)C2CCCN(Cc3ccc(F)cc3F)C2)cc1F (stereo not drawn) | 3.8
16 | COc1ccc(CCNC(=O)c2cc3c(=O)n4ccccc4nc3n(C3CCCCC3)c2=N)cc1 | -67.6
17 | COc1ccc(OCC(=O)N2CCC(n3nccc3NC(=O)C3CC3)CC2)cc1 | -1.98
18 | COc1ccc(Nc2nc(N3CCCC3)nc3ccccc23)c(OC)c1 | -7.36
19 | O=C1CCN(CCCc2ccccc2)CCN1[C@H](CO)Cc1ccccc1 | -12
20 | Cc1ccc(CN2CCN(Cc3cccn3-c3ccccn3)CC2CCO)cc1 (stereo not drawn) | -82.4
21 | CCOC(=O)c1oc2ccccc2c1CN1CCN(C)CC1.Cl | -50.2

Row | SMILES | hERG current change (%, negative = inhibition) at 1uM [%]
22 | COc1cc(OC)cc(C(=O)NCC(=O)Nc2ccc(C)c(Cl)c2)c1 | 12.6
23 | CN1CCN(c2ccc(Cl)cc2NC(=O)CC2OC(=O)c3ccccc32)CC1 (stereo not drawn) | -61.2
24 | CC1CCN(CCCNC(=O)c2cc3sccc3n2C)CC1 | -23.6
25 | COc1ccc(N2CCN(CCCNC(=O)C(=O)c3c(C)n(C)c4ccccc34)CC2)cc1 | -9.85
26 | CCOc1ccc(NC(=O)CN2CCN(Cc3c(F)cccc3F)CC2)cc1 | -50.7
27 | O=C(NNc1ccccc1F)c1ccccc1 | 2.87
28 | Brc1ccc(NC(c2ccccc2)c2ccncc2)cc1.Cl (stereo not drawn) | 17.3
29 | Cc1cc(N2CCN(Cc3nc(-c4ccc(Cl)cc4)oc3C)CC2)cc(C)n1 | -57.8
30 | CCOC(=O)C1CCN(CC(O)COc2ccc(C(=O)CC)cc2)CC1.Cl (stereo not drawn) | -49.5
31 | CC(N=C1NS(=O)(=O)c2ccccc21)C(=O)OCC(=O)N(C)C1CCS(=O)(=O)C1 (stereo not drawn) | -1.85
32 | CC(C)CCN1CCN(Cc2cccn2-c2ccccn2)CC1CCO (stereo not drawn) | -36.6
33 | CN1CCN(C(=O)c2cnn(-c3ccccc3)c2NC(=O)c2ccc(Br)cc2)CC1 | -88.5
34 | CN(C)CCNC(=O)/C(=C/c1ccc(-c2cccc([N+](=O)[O-])c2)o1)NC(=O)c1ccccc1 | -37.2
35 | COc1ccc(/C=N/NC(=O)c2cc(OC)c(OC)c(OC)c2)cc1CN1CCc2cc(OC)c(OC)cc2C1C (stereo not drawn) | -21.9
36 | O=C(NCc1ccccc1)/C(=C\c1ccccc1)NC(=O)c1ccco1 | 11.9
37 | Cc1ccc(C)c(-n2c(SCC(=O)Nc3nonc3C)nnc2-c2ccoc2C)c1 | 9.3
38 | CC(C)C(Sc1nc(-c2ccccc2)cc(-c2ccccc2)c1C#N)C(=O)O (stereo not drawn) | 9.23
39 | CN(CC1CCN(CCc2cccc(C(F)(F)F)c2)CC1)C(=O)c1ccc(F)cc1F | -35.9
40 | O=C(c1ccccc1)c1c[nH]c(C(=O)C(Cl)(Cl)Cl)c1 | 16
41 | COc1c(C)cc(S(=O)(=O)NCc2ccccn2)c(C)c1C | 9.43
42 | Cc1cc(C)c(NC(=O)CCCSc2nnc(N)s2)c(C)c1 | -4.26

Row | SMILES | hERG current change (%, negative = inhibition) at 1uM [%]
43 | COc1ccccc1N1CCN(C(=O)CCCN2C(=O)c3cccc4cccc(c34)C2=O)CC1.Cl | -89.5
44 | CCOC(=O)c1cnc2ccc(OC)cc2c1NCCc1ccc(OC)c(OC)c1 | -69.5
45 | CCN(CC(=O)NCc1ccc(F)cc1)Cc1nc2ccccc2c(=O)[nH]1 | -8.93
46 | CCNC(=S)N1CCN(Cc2ccccc2)CC1.O=C(O)C(=O)O | -7.37
47 | C=CCn1c(SCC(=O)N(CC)C2CCS(=O)(=O)C2)nc2sc3c(c2c1=O)CCC3 (stereo not drawn) | -37.5
48 | CN1CCN(c2nc(-c3ccccc3Cl)nc3ccccc23)CC1 | -19.8
49 | CCN(CC)Cc1c(O)ccc2occ(C(=O)c3ccccc3)c12 | -57.3
50 | COCC1CCCN(C(=O)c2ccc3oc(C(C)C)nc3c2)C1 (stereo not drawn) | 9.33
51 | Cl.c1ccc2c(c1)nc1n2CCN1CCN1CCCC1 | 18.3
52 | O=C(c1cccc(C(F)(F)F)c1)N1CCN(S(=O)(=O)c2ccc(Cl)s2)CC1 | 3.68
53 | Br.CCOC(=O)c1c(CSC(=N)N)n(C)c2cc(Br)c(OC(C)=O)cc12 | -36.7
54 | CCOC(=O)CSc1nc(Cc2ccccc2)nc2ccccc12 | 3.08
55 | Cc1ccc(S(=O)(=O)Nc2cccc(C(=O)NCc3ccc(S(N)(=O)=O)cc3)c2)cc1 | 12.7
56 | O=C(CSc1nnc(-c2cccnc2)n1-c1ccccc1)Nc1ccccc1 | -44.9
57 | Oc1ccc(-[n+]2c(-c3ccccc3)cc(-c3ccccc3)cc2-c2ccccc2)cc1.[O-][Cl+3]([O-])([O-])[O-] | 5.58
58 | CCOC(=O)N1CCN(C(=O)Nc2ccc3nc(C)c(C)nc3c2)CC1 | 4.44
59 | COc1cc(C(=S)N2CCOCC2)cc(OC)c1OC(=O)c1ccc([N+](=O)[O-])cc1[N+](=O)[O-] | 5.28
60 | COc1cccc(-c2c(C#N)c(N)nc3c2c(C)nn3-c2ccccc2)c1O | 1.84
61 | COc1ccc(COC(=O)C2=C(C)NC(=O)NC2c2ccc(OC)c(OC)c2)cc1 (stereo not drawn) | 12.4
62 | O=C1N(C2CCCC2)C[C@@H]2C[C@@H](c3cccn3-c3ccccn3)N3CCC[C@@]123 | -28.9
63 | CN(C)CCCN(C(=O)COc1ccccc1)c1nc2c(F)cccc2s1.Cl | -55.8

Row | SMILES | hERG current change (%, negative = inhibition) at 1uM [%]
64 | COC(=O)CNS(=O)(=O)c1ccc(C)cc1 | 11.1
65 | Cc1ccc(OCC(O)Cn2c3ccccc3c3ccccc32)cc1 (stereo not drawn) | 16.8
66 | Cc1ccc(CN2CCC(C(=O)Nc3cccc(-c4cccc(F)c4)c3)CC2)o1 | -28.7
67 | Nc1cccc(Oc2ccc([N+](=O)[O-])cc2)c1 | 7.1
68 | COc1cc(OC)cc(C(=O)N2CCC(C(=O)Nc3ccc4c(c3)OCCO4)CC2)c1 | 12.5
69 | COc1ccc(C)cc1S(=O)(=O)N(C)CC(=O)N1CCC(C(N)=O)CC1 | 9.99
70 | CCCn1c2c(c(=N)c3c1CCC3)CCCC2.I | 6.36
71 | O=C(c1ccco1)N1CCN(c2nc3ccsc3c(=O)s2)CC1 | -74.5
72 | Cc1c(NC(=O)c2ccc3c4c(cccc24)CC3)c(=O)n(-c2ccccc2)n1C | 15.3
73 | c1ccc2c(NCCCN3CCOCC3)c3ccccc3nc2c1 | -54.2
74 | O=C(NC(CC(=O)N1CCN(c2ccccc2O)CC1)c1ccccc1)c1ccccc1Cl (stereo not drawn) | -15.6
75 | O=C(c1ccc(Cl)cc1)N1CCN(CCOc2ccccc2)CC1 | -12.4
76 | Cc1cccc(CCNCc2cc3ccc(C)cc3[nH]c2=O)c1 | -54.6
77 | Cc1ccc(Cl)cc1S(=O)(=O)N1CCC(C(=O)NC2CCN(Cc3ccccc3)CC2)CC1 | -66.1
78 | CN1CCN(NC(=S)NC2CCCCC2)CC1 | 3.73
79 | Cc1c(NC(=O)c2ccc(S(=O)(=O)N3CCOCC3)cc2)cccc1[N+](=O)[O-] | 7.56
80 | O=S(=O)(c1ccc(Cl)cc1)N1CCC2(CC1)OCCO2 | 2.73
81 | CN(C)CCNC(C(=O)Nc1cccc(C(F)(F)F)c1)c1ccccc1.O=C(O)C(=O)O (stereo not drawn) | -14.6
